Growth data for eight molecules are collected here from PubChem BioAssay (NCI).

Structures are written as SMILES. Compounds without any hit were thinned out: in the full panel of roughly 83,000, 20% have a hit.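 Treatment: one concentration, 48 hours, 96-well format. Scoring: percent growth, with anything below 10 considered active.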 A number with no mark means an inactive call. Active and inactive are the calls of the source.

Some test systems named below: SK-MEL-2 melanoma; EKVX NSCLC; SN12C renal; UO-31 renal; TK-10 renal; ACHN renal; A498 renal; CCRF-CEM leukemia; MOLT-4 leukemia; SR leukemia; RPMI-8226 leukemia; OVCAR-8 ovarian; OVCAR-5 ovarian; OVCAR-4 ovarian; SK-OV-3 ovarian; HS 578T breast; IGROV1 ovarian; NCI/ADR-RES ovarian; OVCAR-3 ovarian.
What all share (experiment): NCI-60 one-dose screen, 48 h (100 = growth as untreated, 0 = no growth, -100 = all killed)
Holding throughout (conditions): 10 µM unless noted

As for `COc1ccc(C2=NN(C(=O)COc3ccc(Cl)cc3)C(O)(c3cc(F)c(Cl)cc3Cl)C2)cc1OC` (configuration not stated), the growth with SK-MEL-2 melanoma was 68.3%; in the test on EKVX NSCLC it was 61.6%; in the test with SN12C renal it was 19.8%; in the test with UO-31 renal, -86.6% (active); with TK-10 renal, 16%; in the test on ACHN renal, 5.24% (active). Moreover, the growth with A498 renal was 141%; in the test with CCRF-CEM leukemia it was -62.1% (active); in the test with MOLT-4 leukemia it was -32% (active); with SR leukemia it was -35.1% (active); in the test on RPMI-8226 leukemia, -74.8% (active); in the test with OVCAR-8 ovarian it was 5.4% (active). For the same molecule, the growth is 82.8% in the test with OVCAR-5 ovarian, 21.8% in the test on OVCAR-4 ovarian, 93.6% with SK-OV-3 ovarian and 22% with HS 578T breast.
For the molecule `Nc1nc(Cl)cc(NCc2ccc(CNc3cc(Cl)nc(N)n3)cc2)n1`, the growth was 74.1% in the test with SK-MEL-2 melanoma; 70.4% in the test with EKVX NSCLC; 106% in the test on SN12C renal; 84.3% in the test on UO-31 renal; 124% in the test on TK-10 renal; 92.7% in the test on ACHN renal. The growth is 73.7% with A498 renal; 107% in the test on CCRF-CEM leukemia; 70.7% in the test with MOLT-4 leukemia; 139% with SR leukemia; 103% with RPMI-8226 leukemia; 89.6% with OVCAR-8 ovarian. Also, the growth is 82.5% with OVCAR-5 ovarian; 59.7% in the test on OVCAR-4 ovarian; 92.5% with SK-OV-3 ovarian; -31% (active) with IGROV1 ovarian; 100% in the test with HS 578T breast; 103% in the test with NCI/ADR-RES ovarian.
Take `Nc1ccc(S(=O)(=O)Nc2cc(I)cc(I)c2)cc1`: the growth in the test on SK-MEL-2 melanoma was 97.7%; in the test on EKVX NSCLC, 124%; in the test on SN12C renal, 115%; in the test with UO-31 renal, 99.7%; in the test on TK-10 renal, 107%; in the test on ACHN renal it was 120%. For the same molecule, the growth was 77.7% in the test with A498 renal; -9.38% (active) with CCRF-CEM leukemia; -69.4% (active) in the test with MOLT-4 leukemia; 15.8% with SR leukemia; 97.5% with RPMI-8226 leukemia; 107% in the test with OVCAR-8 ovarian. The growth with OVCAR-5 ovarian is 86.5%; with OVCAR-4 ovarian it was 99%; in the test on SK-OV-3 ovarian, 117%; in the test with IGROV1 ovarian it was 104%; in the test with HS 578T breast, 117%; in the test with NCI/ADR-RES ovarian, 97.5%.
As for `O=C(NC(=S)Nc1ccc(Cl)cc1)c1ccccc1`, the growth with SK-MEL-2 melanoma is 108%; in the test on EKVX NSCLC, 78.7%; in the test with SN12C renal it was 98.4%; in the test on UO-31 renal it was 83.1%; in the test with TK-10 renal it was 117%; in the test on ACHN renal it was 101%. Further, the growth with A498 renal is 103%; in the test on CCRF-CEM leukemia, 102%; in the test with MOLT-4 leukemia it was 72.8%; in the test with SR leukemia it was 67.9%; in the test with RPMI-8226 leukemia, 95.3%; in the test on OVCAR-8 ovarian, 102%. Further, the growth in the test with OVCAR-5 ovarian was 84.8%; in the test on OVCAR-4 ovarian it was 85.6%; in the test with SK-OV-3 ovarian, 115%; with OVCAR-3 ovarian, 125%; in the test with HS 578T breast it was 127%; with NCI/ADR-RES ovarian it was 104%.
On to `C=C1C(=O)O[C@H]2[C@H]1CC/C(COC(=O)c1cc(OC)c(OC)c(OC)c1)=C\CC[C@@]1(C)O[C@@H]21`, for which the growth is -39.4% (active) in the test on SK-MEL-2 melanoma; -70.6% (active) in the test on EKVX NSCLC; -5.94% (active) in the test with SN12C renal; -99% (active) in the test on UO-31 renal; -64.4% (active) with TK-10 renal; -87.7% (active) in the test on ACHN renal. Besides, the growth was 59.8% in the test on A498 renal; -22% (active) with CCRF-CEM leukemia; -14.8% (active) in the test on MOLT-4 leukemia; -13.2% (active) in the test on SR leukemia; -36.2% (active) in the test with RPMI-8226 leukemia; -45.7% (active) in the test on OVCAR-8 ovarian. Also, the growth in the test on OVCAR-5 ovarian is -12.4% (active); with OVCAR-4 ovarian it was 20.1%; with IGROV1 ovarian it was -8.27% (active); in the test on OVCAR-3 ovarian it was -69.8% (active); with HS 578T breast, 32.9%; with NCI/ADR-RES ovarian, 10.9%.
Turning to `COc1cc(/C=C/C(=O)N2CCC=CC2=O)cc(OC)c1OC`, the growth with SK-MEL-2 melanoma was 74.9%; in the test with EKVX NSCLC, 57.1%; in the test on SN12C renal, 45.1%; with UO-31 renal it was 57.7%; in the test on TK-10 renal, 38.7%; in the test on ACHN renal, -7.71% (active). The growth in the test with A498 renal is 98.7%; in the test on CCRF-CEM leukemia it was 15%; in the test on MOLT-4 leukemia, 42.1%; in the test with SR leukemia, 10.3%; in the test with RPMI-8226 leukemia, -11.3% (active); with OVCAR-8 ovarian it was 4.06% (active). In addition, the growth with OVCAR-5 ovarian was 86.6%; in the test on OVCAR-4 ovarian, 48.8%; in the test with IGROV1 ovarian it was 30.9%; with OVCAR-3 ovarian, 18.5%; with HS 578T breast it was 84.5%; with NCI/ADR-RES ovarian, 67.2%.
In the case of `Cc1nssc1=S`, the growth is 88.6% with SK-MEL-2 melanoma; 96.5% with EKVX NSCLC; 118% in the test on SN12C renal; 87.9% in the test with UO-31 renal; 96.4% with TK-10 renal; 109% in the test with ACHN renal. In addition, the growth was 147% with A498 renal; 92.2% in the test with CCRF-CEM leukemia; 99.8% in the test on MOLT-4 leukemia; 97.6% with SR leukemia; 97% with RPMI-8226 leukemia; 97.9% in the test on OVCAR-8 ovarian. The growth with OVCAR-5 ovarian is 94.6%; in the test on OVCAR-4 ovarian, 109%; in the test with SK-OV-3 ovarian, 110%; with IGROV1 ovarian, -13.5% (active); in the test with HS 578T breast it was 98.3%; with NCI/ADR-RES ovarian, 96.6%.
For the molecule `C=C(C)[C@@H]1C/C=C(\COC(=O)[C@H](OC(C)=O)C(NC(=O)c2ccccc2)c2ccccc2)CC[C@H]2O[C@]2(C)CC/C=C(\C)CC1` (some centres not stated), the growth is 76.2% [5 µM] in the test with SK-MEL-2 melanoma; 64.5% [5 µM] in the test on EKVX NSCLC; 82.1% [5 µM] in the test with SN12C renal; 51.9% [5 µM] in the test with UO-31 renal; 85.8% [5 µM] in the test with TK-10 renal; 86.8% [5 µM] in the test on ACHN renal. Besides, the growth in the test on A498 renal is 84.9% [5 µM]; in the test on CCRF-CEM leukemia it was -89.5% [5 µM] (active); in the test on MOLT-4 leukemia, 17.6% [5 µM]; in the test with SR leukemia, 3.12% [5 µM] (active); with RPMI-8226 leukemia it was -6.61% [5 µM] (active); with OVCAR-8 ovarian, 86.7% [5 µM]. Further, the growth is 88.7% [5 µM] in the test on OVCAR-5 ovarian; 62.3% [5 µM] with OVCAR-4 ovarian; 87.7% [5 µM] in the test with SK-OV-3 ovarian; 45.9% [5 µM] in the test on IGROV1 ovarian; 79.5% [5 µM] with HS 578T breast; 62.9% [5 µM] with NCI/ADR-RES ovarian.
